Screening results: PubChem BioAssay, National Center for Advancing Translational Sciences (NCATS)
Hits are enriched below; roughly 6.2% of the tested compounds scored in any of these assays.
ATXN2 expr inh – Primary qHTS for Inhibitors of ATXN expression | HEK-293 ATXN2-luciferase reporter, luminescence, 24 h | Potency, µM (highest dose often 57 µM), without a hit: at the highest dose activity change, negative = inhibition, actives largely listed as inhibitors | 0.72% of 360,000 active; further: on the % scale 0 is the no-effect control and ±100 the full control effect; nearly all actives have a fitted effect of over 55% in size
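ATXN2-luciferase reporter cells (luciferase flanked by upstream and downstream ATXN2 gene portions) were treated 24 h at 37 °C with compounds at up to 57 uM. SteadyGlo luminescence gave expression; GF-AFC fluorescence gave viability.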
KB-3-1 cytotox – qHTS assay for MDR1-selective chemotherapeutics: Primary screen using the parental adenocarcinoma cell KB-3-1. KB-3-1 viability, CellTiter-Glo ATP luminescence, 72 h. Potency, µM (highest dose often 46.1 µM), hits mostly cytotoxic. 1.4% of 400,000 active; further: on the % scale 0 is the no-effect control and ±100 the full control effect; nearly all actives have a fitted effect of over 60% in size
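72 h, 37 °C compound treatment of KB-3-1 parental cells; CellTiter-Glo added, 10 min, luminescence read. Data corrected against DMSO-only plates and normalized before curve fitting.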
KB-V1 MDR tox – qHTS assay for MDR1-selective chemotherapeutics: Primary screen using the drug-selected MDR subline cells KB-V1. 3.4% of 400,000 active. Potency, µM (titrated, usually from 46.1 µM), actives largely listed as cytotoxic. KB-V1 MDR cells viability, CellTiter-Glo, 72 h; further: on the % scale 0 is the no-effect control and ±100 the full control effect; nearly all actives have a fitted effect of over 60% in size
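Following 72 h at 37 degrees C with compound, KB-V1 cell viability was read by CellTiter-Glo luminescence, medium being phenol-red-free DMEM plus 10% FBS; concentration-response parameters came from normalized, curve-fitted qHTS data.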
HT1080 IDH1KD tx – qHTS for induction of synthetic lethality in tumor cells producing 2HG: qHTS for the HT-1080-IDH1KD cell line; HT-1080 IDH1 knockdown viability, ATP luminescence, 48 h; 2% of 360,000 active; Potency, µM (top dose mostly 46.1 µM), without a hit: top-dose activity, negative = toxicity, most hits filed as cytotoxic; AID 686971, 2013;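 further: 0% = DMSO wells and -100% = cell-free medium wells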
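After a 2 h attachment period, IDH1KD HT-1080 cells took pin-transferred compound for 48 h at 37 °C; ATP-based luminescence after 10 min room-temperature reagent incubation reported viability.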
HT1080NT lethal – qHTS for induction of synthetic lethality in tumor cells producing 2HG: qHTS for the HT-1080-NT fibrosarcoma cell line; Potency, µM (titrated, usually from 46.1 µM), inactives show at the top dose activity, negative = less viability, hits mostly cytotoxic; AID 686970, 2013; 1.6% of 360,000 active; HT-1080-NT fibrosarcoma viability, CellTiter-Glo ATP luminescence, 48 h;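 further: NT is the 2HG producing partner of a matched IDH1 knockdown line; 0% = DMSO-treated cells and -100% = media-only wells without cells; nearly all actives have a fitted effect of over 55% in size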
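Fibrosarcoma NT cells, 750 per well in 5% FBS RPMI, were exposed to compound for 48 hours. Viability: CellTiter-Glo luminescence.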
ATXN viability – Viability Counterscreen for Primary qHTS for Inhibitors of ATXN expression. AID 651635, 2014. Potency, µM (highest dose often 56.7 µM), usual class: cytotoxic. 0.49% of 400,000 active. S2 cells (HEK-293 line with an ATXN2-luciferase reporter) viability, CellTiter-Fluor protease fluorescence, 24 h; further: nearly all actives have a fitted effect of over 40% in size
* hit, by the source's call; i = inactive; ? = inconclusive; . = no result shown; ! = a repeat was not active. The call rests on the fitted dose curve; in most records, active means well fitted curve in the direction sought with a large enough effect; inconclusive means small, poorly fitted or top-dose-only effect, or another doubt; inactive means no such curve, though single readings can be large; an effect the other way counts as inactive or inconclusive. Potency means the concentration at half of the fitted maximal effect.

SMILES | ATXN2 expr inh | KB-3-1 cytotox | KB-V1 MDR tox | HT1080 IDH1KD tx | HT1080NT lethal | ATXN viability
COc1ccc(-c2[nH]c(-c3ccccc3)nc2SCC(=O)Nc2ccc3c(c2)OCO3)cc1 | ? | i | i | . | . | ?
O=C(Nc1ccc2ccccc2c1)c1cn(-c2ccccc2)nc1-c1cccs1 | 5% | i | 18µM* | -18% | ? | i
CCCCCCSc1cc(-c2nc3ccc(C)cn3c2NCc2ccccc2)ccc1OC | -19% | ? | 13µM*! | ? | ? | 20µM*
Cc1ccc(OCCn2cc(/C=C(\C#N)C(=O)NCC3CCCO3)c3ccccc32)cc1 (stereo not given) | -5% | i | 21µM* | -10% | -4% | i
O=C(O)c1ccc(/C=C2\COc3ccccc3C2=O)cc1 | -34% | i | i | ? | ? | i
O=C(COc1ccccc1Cl)N1CCN(c2ccc([N+](=O)[O-])c(N3CCCCC3)c2)CC1 | -8% | i | 21µM* | 18% | -2% | ?
COc1ccc(Cl)cc1Nc1nc(N)c2ccccc2n1 | 10% | i | i | ? | ? | i
O=C(O)CCSc1nnc(-c2ccncc2)n1-c1ccccc1 | -6% | i | i | 3% | -2% | i
O=C(C(Sc1ccccc1)c1ccccc1)N1CCOCC1 (stereo not given) | 1% | i | 18µM* | 12% | 12% | i
CCn1c2ccccc2c2cc(NC(=O)COC(=O)c3cccc(S(=O)(=O)NC)c3)ccc21 | 16µM* | i | i | 0% | 13% | i
Cc1nc2nc(CNC(=O)c3cccc(F)c3)nn2c(C)c1CCC(=O)Nc1cccc(Cl)c1 | ? | i | i | . | . | i
O=C(Nc1cccc(Cl)c1)Nc1nnc(CC2=CCCCC2)s1 | -22% | 23µM* | i | -1% | -1% | i
CCCCNS(=O)(=O)c1ccc2nc(-c3cccnc3)cc(C(=O)NCCC)c2c1 | 3% | i | i | . | . | i
CN(C)CCCN(C(=O)c1ccc2ccccc2c1)c1nc2cc3c(cc2s1)OCO3 | 25µM* | i | i | ? | ? | 32µM*
C=CCn1c(O)c(N=NC(=S)Nc2ccccc2F)c2cc(S(=O)(=O)N3CCOCC3)ccc21 | -36% | ? | ? | ? | ? | i
COc1ccc(Cl)cc1NC(=O)Cn1cc2c(n1)CCC(C)C2 (stereo not given) | 1% | i | i | . | . | i
COc1ccc(CN2CCN(C(=O)CCC(=O)c3ccc(C)s3)CC2)cc1OC | 10% | i | 4.1µM* | 12% | 11% | ?
O=[N+]([O-])c1c(NCCCO)cc(Sc2ccc(Cl)cc2)c2nonc12 | ? | ? | i | -2% | 2% | 32µM*
Cc1nc(S(=O)(=O)N2CCN(c3ccc(Cl)cc3)CC2)cn1C | -1% | i | i | . | . | i
COc1ccc2c(c1)/C(=C/c1cc(OC)c(OC)c(OC)c1)C(=O)N2 | -21% | 2.3µM* | ? | 5.8µM* | 5.8µM* | ?
CN(C)c1cc(-c2ccccc2)nc(N)n1 | 7% | 21µM* | ? | -27% | -16% | i
C[C@H](O)[C@@H]1CN2CCc3c([nH]c4ccccc34)[C@@H]2C[C@@H]1N(C)C(=O)c1ccco1 | 8% | ? | ? | ? | 26µM* | i
CCOC(=O)C(=O)NNc1ccc(Cl)cc1 | -29% | i | i | 4.1µM* | 3.7µM* | i
CC(=O)c1ccc(N2CCN(C(C)C(=O)NC3CCCc4ccccc43)CC2)cc1 (stereo not given) | -1% | 21µM* | 9.2µM* | 1% | -9% | i
COCCNC(=O)/C(C#N)=C/c1ccc(-c2ccc(S(=O)(=O)N3CCOCC3)cc2)o1 | -4% | i | i | -8% | 16% | i
SMILES | ATXN2 expr inh | KB-3-1 cytotox | KB-V1 MDR tox | HT1080 IDH1KD tx | HT1080NT lethal | ATXN viability
Cc1cccc(-n2ccnc2SCC(=O)Nc2cc(C)on2)c1 | -8% | i | i | 15% | 18% | i
Cc1nonc1CN(C)C(=O)C1CC12CCN(C(=O)/C=C/c1cccc(Cl)c1)CC2 (stereo not given) | . | . | . | . | . | i
CC(=O)c1c(-c2ccccc2)[nH]c2ccccc12 | -34% | ? | 7.3µM* | ? | ? | ?
Cc1c(CN(C)C)c2c(n1Cc1ccccc1)C(=O)c1ccccc1-2 | -18% | ? | ? | 16µM* | 23µM* | ?
CCOC(=O)c1c(-c2ccc(Cl)cc2)csc1NC(=O)CNCc1ccco1 | . | i | i | -12% | -5% | .
COc1ccc(-c2csc(N3CCN(C(=O)c4ccco4)CC3)n2)cc1 | ? | ? | i | -11% | -2% | i
O=C(NCC(c1cccnc1)N1CCN(c2ccccc2)CC1)OCc1ccccc1 (stereo not given) | -2% | i | 2.6µM* | 3% | 11% | i
COC(=O)[C@@H]1C[C@]2(OC(=O)c3ccccc3)C=CC(=O)C[C@@H]2N1C(=O)OCc1ccccc1 | 14µM* | ? | i | ? | ? | .
Cc1c(C(=O)Nc2ccc(F)c(F)c2)oc2ccc(S(=O)(=O)N3CCCCC3)cc12 | ? | i | 7.3µM*! | -9% | 13% | ?
CC1(C(=O)NCC2CC2)Cc2c(-c3cccc(C(F)(F)F)c3)ccnc2O1 (stereo not given) | -31% | ? | ? | 21µM* | ? | i
Cc1nnc(NC(=O)C2CC(=O)N(c3ccc4c(c3)OCCO4)C2)s1 (stereo not given) | 7% | i | ? | 0% | 1% | i
COc1cccc(CNC(=O)C2CCN(S(=O)(=O)c3ccc(F)cc3)CC2)c1 | 4% | i | 23µM* | 1% | -3% | ?
Nc1cccc(Nc2nc(OC(C(F)(F)F)C(F)(F)F)nc(OC(C(F)(F)F)C(F)(F)F)n2)c1 | -25% | 18µM* | 23µM* | ? | ? | i
COc1ccccc1NC(=O)CCN1CCC(C(N)=O)CC1 | -10% | ? | ? | . | . | i
COc1cccc(NS(=O)(=O)c2ccc3[nH]cc(C(=O)NC4CCCCC4)c(=O)c3c2)c1 | ? | i | ? | . | . | i
COc1ccc([C@H]2CC(=O)C=C(c3cc(C)ccc3OC)C2)cc1 | -23% | 21µM* | 5.8µM* | ? | ? | ?
Cc1ccc2nc(-c3ccc(NC(=O)C(F)(F)F)cc3)sc2c1 | 49% | ? | i | . | . | i
Cc1nn(C)cc1CN(C)C(=O)c1nn2c(c1Br)NC(c1cccs1)CC2C(F)(F)F (stereo not given) | -4% | i | i | -16% | -17% | i
Cc1cccc(NCc2nc3ccccc3n2C)c1 | 71% | i | ? | 4% | -1% | i
